# Data taken from PubChem BioAssay.
# Activity calls are given as the source filed them. Unless noted, the rule behind the calls is not given here.
# Key:
# [1] = system: Wnt5a (protein binding on small-molecule microarray); assay: small molecules binding Wnt5a protein – biophysical, small-molecule microarray, 635/667 nm fluorescence, primary screen (AID 1142); conditions: 635 nm fluorescence, higher = more signal;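 note: fluorescence read at 667 nm with signal to noise per printed feature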
# [2] = ATP-based viability of Huh7 replicon cells – cell-based, CellTiter-Glo luminescence, basal, 48 h, cytotoxicity control for HCV replication inhibitor project, primary screen (AID 1143); conditions: higher = more signal, called active from +8 up or from −8 down;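 note: Huh7 hepatoma cells carrying a hepatitis C replication reporter with no stimulus; test concentration not given here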
# [3] = Pseudomonas biofilm growth suppression – PAO1 strain, BacTiter-Glo luminescence, LB-PBS, primary screen (AID 1144); conditions: P. aeruginosa PAO1 biofilm, 12 h, higher = more signal
# [4] = basal CRE-LacZ reporter activity in PC12 – cell-based, unstimulated, primary screen (AID 1145); conditions: no forskolin, luminescence, 4.5 h, higher = more signal, called active from +8 up or from −8 down
# [5] = forskolin-driven CRE-LacZ activity in PC12 – cell-based, CRE-LacZ reporter, forskolin-stimulated, primary screen (AID 1146); conditions: luminescence, 4.5 h, higher = more signal, called active from +8 up or from −8 down;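 note: PC12 cells with 6xCRE LacZ reporter stimulated by forskolin 10 µM; beta-galactosidase reporter signal reflecting CREB driven transcription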
# [6] = target: Streptavidin (Streptomyces avidinii) (UniProt P22629); assay: compounds binding control protein streptavidin – biophysical, small-molecule microarray, 635/667 nm fluorescence, artefact control for SMM compound annotation, primary screen (AID 1147); conditions: higher = more signal;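 note: signal reflects streptavidin binding to arrayed compounds as a control protein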
# [7] = probe aInhba binding on compound microarray – biochemical, small-molecule microarray, 635/667 nm fluorescence, primary screen (AID 1148); conditions: higher = more signal;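 note: score merges 667nm spot fluorescence with signal-to-noise for antibody binding to printed compounds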
# Torsin-1A (Homo sapiens) [8] = target: Torsin-1A (Homo sapiens) (UniProt O14656); assay: TOR1A wild-type binding on microarray – cell lysate, small-molecule microarray, lysate, 635/667 nm, primary screen (AID 1149); conditions: COS7 hTOR1A-WT lysate, 635 nm fluorescence, higher = more signal
# Torsin-1A (Homo sapiens) [9] = target: Torsin-1A (Homo sapiens) (UniProt O14656); assay: torsin A mutant lysate binding on microarrays – cell lysate, small-molecule microarray, COS7 lysate, 635/667 nm fluorescence, primary screen (AID 1150); conditions: COS7 hTOR1A mutant lysate, 635 nm fluorescence, higher = more signal;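 note: score pools 667 nm emission and signal to noise measuring lysate protein binding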
# [10] = system: Sonic hedgehog protein (Shh); assay: Sonic hedgehog microarray binding compounds – biochemical, small-molecule microarray, 635/667 nm fluorescence, primary screen (AID 1151); conditions: 635 nm fluorescence, higher = more signal;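 note: Shh protein binding to compounds spotted on small-molecule microarray slides; score combines spot fluorescence intensity with signal-to-noise across triplicate slides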
# [11] = optical density shifts of acrAB sulA E. coli – strain DRC41, OD650, 48 h, E. coli filamentation inducer project, primary screen (AID 1152); conditions: higher = more signal, called active from +8 up or from −8 down;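 note: E. coli MC1000 strain DRC41 lacking acrAB efflux pump and sulA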
# [12] = probe aLefty1 binding on compound microarray – biochemical, small-molecule microarray, 635/667 nm fluorescence, primary screen (AID 1153); conditions: higher = more signal;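 note: score merges spot fluorescence with signal-to-noise ratio from the scanned slide images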
# [13] = plasmodial surface anion channel blockers, osmotic lysis – cell-based, P. falciparum Indochina, OD700, 1 h, primary screen (AID 1154); conditions: P. falciparum Indochina infected RBC osmotic lysis, higher = more signal, called active from +8 up or from −8 down
# [14] = plasmodial surface anion channel blockers, osmotic lysis – cell-based, P. falciparum Indochina, OD700, 2 h, primary screen (AID 1155);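 note: lysis reports solute entry through the parasite surface anion channel PSAC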; conditions: P. falciparum Indochina infected erythrocytes, higher = more signal, called active from +8 up or from −8 down
# [15] = changes in parasitized red cell lysis, either direction – P. falciparum Indochina, OD700, 3 h, PSAC antagonist project, primary screen (AID 1156); conditions: P. falciparum-infected erythrocytes, osmotic lysis, higher = more signal, called active from +8 up or from −8 down
# [16] = plasmodial surface anion channel blockers, osmotic lysis – cell-based, P. falciparum Indochina, OD700, 18 h, primary screen (AID 1157); conditions: P. falciparum Indochina infected erythrocytes, osmotic lysis OD700, 18 h; higher = more signal, called active from +8 up or from −8 down
# [17] = S6 kinase pathway phospho-S6 level changes – cell-based, A549, cytoblot, luminescence, serum-stimulated, primary screen (AID 1158); conditions: 5 h, higher = more signal;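 note: serum-stimulated A549 lung adenocarcinoma cells; signal is phosphorylated S6 detected by cytoblot immunostaining with HRP secondary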
# [18] = target: NADPH oxidase 2 (Homo sapiens) (UniProt P04839); assay: compounds shifting NOX2 Amplex Red fluorescence – cell-based, HEK293-NOX2, PMA-stimulated, NOX inhibitor project, primary screen (AID 1159); conditions: 45 min, higher = more signal, called active from +8 up or from −8 down; note: test concentration not given here
# [19] = target: NADPH oxidase 4 (Homo sapiens) (UniProt Q9NPH5); assay: compounds shifting NOX4 Amplex Red fluorescence – cell-based, HEK293-NOX4, tetracycline-induced, NOX inhibitor project, primary screen (AID 1160); conditions: HEK293-NOX4, Amplex Red H2O2 fluorescence, 45 min; higher = more signal, called active from +8 up or from −8 down
# [20] = target: NADPH oxidase 5 (Homo sapiens) (UniProt Q96PH1); assay: compounds shifting NOX5 Amplex Red fluorescence – cell-based, HEK293-NOX5, NOX inhibitor project, primary screen (AID 1161); conditions: HEK293-NOX5, ionomycin, 45 min, higher = more signal
# Chain of NADPH oxidase 5 (Homo sapiens) (Q96PH1 whole entry, looked up): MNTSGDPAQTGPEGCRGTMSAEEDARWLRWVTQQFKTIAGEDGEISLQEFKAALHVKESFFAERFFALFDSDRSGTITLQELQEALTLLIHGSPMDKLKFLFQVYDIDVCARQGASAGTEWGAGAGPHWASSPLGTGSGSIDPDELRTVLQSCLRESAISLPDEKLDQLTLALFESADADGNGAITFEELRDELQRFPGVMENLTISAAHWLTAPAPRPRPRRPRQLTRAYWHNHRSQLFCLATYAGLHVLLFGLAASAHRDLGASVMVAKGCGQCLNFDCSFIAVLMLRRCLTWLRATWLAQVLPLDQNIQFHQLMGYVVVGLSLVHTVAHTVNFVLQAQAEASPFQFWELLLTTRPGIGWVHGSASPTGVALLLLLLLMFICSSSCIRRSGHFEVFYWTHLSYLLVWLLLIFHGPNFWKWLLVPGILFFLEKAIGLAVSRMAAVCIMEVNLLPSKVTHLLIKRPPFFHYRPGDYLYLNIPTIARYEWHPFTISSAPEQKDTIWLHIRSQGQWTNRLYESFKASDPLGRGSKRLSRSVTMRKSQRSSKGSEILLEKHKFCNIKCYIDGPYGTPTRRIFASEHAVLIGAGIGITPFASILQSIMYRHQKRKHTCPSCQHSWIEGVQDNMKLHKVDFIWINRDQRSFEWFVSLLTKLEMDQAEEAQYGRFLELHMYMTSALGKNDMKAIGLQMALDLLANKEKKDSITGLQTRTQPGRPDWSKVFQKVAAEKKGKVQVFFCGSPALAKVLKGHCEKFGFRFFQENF
# Chain of NADPH oxidase 4 (Homo sapiens) (Q9NPH5 whole entry, looked up): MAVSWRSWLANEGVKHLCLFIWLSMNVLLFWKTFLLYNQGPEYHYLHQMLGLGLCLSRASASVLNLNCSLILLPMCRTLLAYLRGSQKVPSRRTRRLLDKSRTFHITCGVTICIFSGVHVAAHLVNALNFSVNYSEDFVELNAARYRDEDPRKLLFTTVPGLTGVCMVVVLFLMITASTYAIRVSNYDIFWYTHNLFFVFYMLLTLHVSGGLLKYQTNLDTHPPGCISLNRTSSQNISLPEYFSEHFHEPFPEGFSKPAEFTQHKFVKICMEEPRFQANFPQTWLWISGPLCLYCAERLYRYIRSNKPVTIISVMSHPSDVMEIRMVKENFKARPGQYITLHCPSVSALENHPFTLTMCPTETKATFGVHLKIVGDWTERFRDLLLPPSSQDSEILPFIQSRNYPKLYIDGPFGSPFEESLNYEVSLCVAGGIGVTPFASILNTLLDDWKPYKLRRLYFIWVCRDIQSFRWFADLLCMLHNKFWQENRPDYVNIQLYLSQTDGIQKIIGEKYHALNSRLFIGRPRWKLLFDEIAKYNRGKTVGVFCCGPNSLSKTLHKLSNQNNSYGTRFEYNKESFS
# Chain of NADPH oxidase 2 (Homo sapiens) (P04839 whole entry, looked up): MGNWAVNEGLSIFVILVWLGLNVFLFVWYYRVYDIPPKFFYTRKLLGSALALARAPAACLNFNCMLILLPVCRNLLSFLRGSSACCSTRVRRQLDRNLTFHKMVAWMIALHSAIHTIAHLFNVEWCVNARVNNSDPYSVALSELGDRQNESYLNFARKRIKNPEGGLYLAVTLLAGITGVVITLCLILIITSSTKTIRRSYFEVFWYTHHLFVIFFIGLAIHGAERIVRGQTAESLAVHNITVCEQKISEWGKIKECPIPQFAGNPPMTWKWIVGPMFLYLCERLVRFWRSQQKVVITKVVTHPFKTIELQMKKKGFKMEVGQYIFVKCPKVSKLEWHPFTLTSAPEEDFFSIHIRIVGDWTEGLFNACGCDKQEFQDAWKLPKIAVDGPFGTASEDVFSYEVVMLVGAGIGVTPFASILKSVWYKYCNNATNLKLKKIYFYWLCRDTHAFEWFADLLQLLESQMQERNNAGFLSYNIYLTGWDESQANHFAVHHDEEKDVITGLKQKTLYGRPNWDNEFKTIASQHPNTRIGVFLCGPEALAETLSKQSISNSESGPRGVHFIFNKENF
# Chain of Torsin-1A (Homo sapiens) (O14656 whole entry, looked up): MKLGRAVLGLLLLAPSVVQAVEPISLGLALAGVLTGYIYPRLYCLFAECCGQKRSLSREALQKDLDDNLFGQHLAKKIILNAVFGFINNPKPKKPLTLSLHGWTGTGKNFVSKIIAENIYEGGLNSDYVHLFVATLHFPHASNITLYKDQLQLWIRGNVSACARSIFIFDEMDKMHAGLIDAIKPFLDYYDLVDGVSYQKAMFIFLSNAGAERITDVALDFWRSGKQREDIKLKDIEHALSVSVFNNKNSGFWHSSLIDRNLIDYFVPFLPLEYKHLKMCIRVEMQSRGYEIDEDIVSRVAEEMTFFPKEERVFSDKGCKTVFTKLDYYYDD
# Chain of Streptavidin (Streptomyces avidinii) (P22629 whole entry, looked up): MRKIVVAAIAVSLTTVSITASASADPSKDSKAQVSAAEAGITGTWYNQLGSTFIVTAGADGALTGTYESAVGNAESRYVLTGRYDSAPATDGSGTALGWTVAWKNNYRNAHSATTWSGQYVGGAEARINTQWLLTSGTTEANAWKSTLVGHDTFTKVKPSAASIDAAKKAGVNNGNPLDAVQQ
SMILES,composite z-score [1],z-score [2],z-score [3],z-score [4],z-score [5],composite z-score [6],composite z-score [7],composite z-score (Torsin-1A (Homo sapiens) [8]),composite z-score (Torsin-1A (Homo sapiens) [9]),composite z-score [10],z-score [11],composite z-score [12],z-score [13],z-score [14],z-score [15],z-score [16],z-score [17],z-score [18],z-score [19],z-score [20]
COC(=O)c1c(CC[C@@H](CO)NC(=O)N[C@@H](Cc2ccccc2)Cn2cc(-c3cncn3C)nn2)oc(C(C)=O)c1C(=O)OC,-0.245,-3.29 (inactive),-0.662 (inactive),-0.491 (inactive),-0.566 (inactive),-0.0808,0.0872,0.443,1.26,1.75,0.922 (inactive),-0.147,1.49 (inactive),-0.182 (inactive),1.29 (inactive),-0.277 (inactive),1.22,-5.64 (inactive),-2.01 (inactive),-3.3
COCCOC(=O)N1C(=O)[C@@]2(c3cc(C#Cc4ccc(OC)cc4)ccc31)[C@H](C(=O)Nc1nc3ccccc3s1)[C@H]1C(=O)O[C@H](c3ccccc3)[C@H](c3ccccc3)N1[C@@H]2c1ccccc1OCCO,0.0516,-4.28 (inactive),-1.6 (inactive),-1.7 (inactive),-1.44 (inactive),0.299,-0.0566,0.245,0.243,1.34,2.47 (inactive),-0.295,8.82 (active),0.873 (inactive),0.953 (inactive),0.514 (inactive),0.486,1.13 (inactive),0.337 (inactive),1.45
CC(C)(C)OC(=O)CC[C@]1(C(=O)N2CCOCC2)N=C(c2ccc(OCCCO)cc2)O[C@H]1c1ccccc1CN=[N+]=[N-],1.07,-0.569 (inactive),-0.405 (inactive),-0.263 (inactive),-1.4 (inactive),1.08,0.279,1.12,1.58,0.242,-0.47 (inactive),0.705,13.9 (active),1.71 (inactive),1.05 (inactive),0.421 (inactive),0.705,-1.34 (inactive),0.181 (inactive),-0.476
O=C1c2ccccc2[C@](Cc2ccccc2I)(C(=O)O)[C@H](c2ccc(CO)cc2)N1Cc1ccccc1,0.303,-2.39 (inactive),-0.718 (inactive),0.0548 (inactive),0.131 (inactive),0.201,0.0627,0.363,0.0706,-0.282,0.848 (inactive),0.223,4.42 (inactive),-0.579 (inactive),-0.144 (inactive),-0.656 (inactive),1.25,0.516 (inactive),0.148 (inactive),1.71
C=CC[C@]1(C(=O)NCc2ccccc2)COC(c2ccc(OCCCO)cc2)=N1,0.602,-3.63 (inactive),0.271 (inactive),1.38 (inactive),-0.505 (inactive),-0.479,0.0503,0.29,1.52,-0.88,0.553 (inactive),0.743,20.7 (active),6.37 (inactive),1.44 (inactive),0.541 (inactive),-0.429,-2.18 (inactive),0.00403 (inactive),-2.1
C=CCC(OC(C)=O)[C@@H]1[C@@H](N(Cc2ccc(-c3ccccc3)cc2)C(=O)c2ccc(C)cc2)c2cc(OCCCO)ccc2N1C(=O)c1ccc2ccccc2c1 (stereo not given in full),0.0548,-0.715 (inactive),0.137 (inactive),1.97 (inactive),0.179 (inactive),0.122,0.108,0.222,-0.0531,0.587,2.09 (inactive),0.0367,0.0032 (inactive),-0.792 (inactive),-1.31 (inactive),-1.33 (inactive),1.18,-0.167 (inactive),0.972 (inactive),1.94
Cc1ccc(S[C@]2(C(=O)NCCN3CCOCC3)CC(=O)N(C3CCCCC3)[C@@H]2c2ccc(CO)cc2I)cc1,0.328,-2.19 (inactive),-0.435 (inactive),-0.231 (inactive),0.341 (inactive),1.24,-0.117,0.383,1.15,1.94,0.465 (inactive),-0.174,6.63 (inactive),0.86 (inactive),1.68 (inactive),0.622 (inactive),-0.439,0.832 (inactive),0.11 (inactive),2.6
CC(C)[Si](C#CCCCC#N)(O[C@H](c1ccccc1)c1cn([C@H](C)c2ccccc2)nn1)C(C)C,0.0952,-1.75 (inactive),-0.0514 (inactive),-0.23 (inactive),0.301 (inactive),0.492,0.0183,0.0529,0.28,1.09,1.03 (inactive),-0.0984,1.66 (inactive),0.878 (inactive),0.0478 (inactive),0.211 (inactive),0.147,1.19 (inactive),0.406 (inactive),0.255
